# Assay results from PubChem BioAssay (NCI).
# Compounds without any hit were thinned out: in the full panel of roughly 83,000, 20% have a hit.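 For each line, cells grew in 96-well plates with the test compound present at a single concentration for 48 hours.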 A number with no mark means an inactive call. The source made the active and inactive calls. How the source made its calls: active means growth percent below 10; inactive means the rest.
# What was measured:
# Test in all cases: NCI-60 one-dose screen, 48 h (100 = growth as untreated, 0 = no growth, -100 = all killed)
# [1] = test system: NCI-H23 lung; conditions: 10 µM unless noted
# [2] = test system: NCI-H226 lung; conditions: 10 µM unless noted
# [3] = test system: NCI-H322M lung; conditions: 10 µM unless noted
# [4] = test system: HOP-62 NSCLC; conditions: 10 µM unless noted
# [5] = test system: NCI-H460 lung; conditions: 10 µM unless noted
# [6] = test system: HOP-92 NSCLC; conditions: 10 µM unless noted
# [7] = test system: NCI-H522 lung; conditions: 10 µM
# [8] = test system: 786-0 renal; conditions: 10 µM unless noted
# [9] = test system: COLO 205 colon; conditions: 10 µM unless noted
Structure (SMILES),growth [1],growth [2],growth [3],growth [4],growth [5],growth [6],growth [7],growth [8],growth [9]
OCCN1CCN(CCCN2c3ccccc3Sc3ccc(C(F)(F)F)cc32)CC1,65.5%,82.7%,65%,45.9%,6.79% (active),6.66% (active),19.5%,38.7%,-81.9% (active)
Nc1nc(SCc2cccnc2)c2ncn(C3OC(CO)C(O)C3O)c2n1 (stereo not given),97.9%,94.9%,108%,85.7%,96.6%,78.1%,102%,103%,114%
CC(C)Sc1nc(-c2ccc(Br)cc2)c(C#N)c(N2CCCCC2)n1,110%,100%,93.7%,115%,104%,105%,99.3%,82.7%,135%
N=C1c2nc3n(c2C(=O)c2nc4n(c21)CCCCC4)CCCCC3,97.3%,98.3%,110%,122%,92.6%,126%,90.9%,120%,–
O=C(O)CCNS(=O)(=O)c1ccc(-c2ccccc2)cc1,98.4%,92%,129%,103%,114%,83.9%,98.4%,106%,111%
Cc1ccc(-c2cc(-c3ccccc3)n(-c3ccccc3)n2)cc1,95.9%,97.9%,97.3%,-2.85% (active),104%,108%,79%,92.9%,112%
COc1cc(OC)c2c(c1Cl)O[C@]1(C2=O)C(OCc2ccccc2)=CC(=O)C[C@H]1C,20.9%,45.8%,36.4%,5.17% (active),6.23% (active),-16.7% (active),-24.7% (active),37.8%,-32.6% (active)
O=C(O)CCC(=O)OC[C@@H](NC(=O)C(Cl)Cl)[C@H](O)c1ccc([N+](=O)[O-])cc1,98.4%,89.3%,99.5%,98.5%,111%,86.7%,91.7%,93.7%,99.4%
CCCCN1c2nc3ccccc3cc2Sc2cc3ccccc3nc21,97.6%,93.2%,104%,90.7%,99%,28.4%,92.8%,98.5%,132%
CN[C@@H]1C(OC2[C@H](O[C@H]3[C@H](O)[C@@H](O)[C@H](N=C(N)N)[C@@H](O)[C@@H]3N=C(N)N)OC(C)[C@]2(O)CO)OC(CO)C(O)C1O (stereo not given in full),103%,108%,111%,107%,113%,118%,112%,106%,109%
CC(C)CC1NC(=O)C(CCCN)NC(=O)C(C(C)C)NC(=O)C2CCCN2C(=O)C(Cc2ccccc2)NC(=O)C(CC(C)C)NC(=O)C(CCCN)NC(=O)C(C(C)C)NC(=O)C2CCCN2C(=O)C(Cc2ccccc2)NC1=O (stereo not given),-75.9% (active),-59.7% (active),-65.5% (active),-86.5% (active),-73.2% (active),-56.7% (active),-80.7% (active),-85.9% (active),-90.2% (active)
CCOC(=O)c1sc(NC(=O)COc2ccc(/C=C3\CCc4cc(OC)ccc4C3=O)cc2)nc1C,96.6%,92.2%,96.5%,103%,111%,106%,-2.75% (active),90.7%,137%
Cn1ccnc1C(=O)/C=C/c1ccc(C(=O)Nc2nc3ccccc3[nH]2)cc1,23.3%,82.4%,43.8%,34.1%,10.9%,52.8%,58.6%,23.6%,55.1%
CCN1CC2=C(Nc3nc(SC)[nH]c(=O)c3C2c2cc(OC)c(OC)c(OC)c2)/C(=C/c2cc(OC)c(OC)c(OC)c2)C1 (stereo not given),99.2%,98.5%,95.2%,104%,106%,81.6%,81.2%,96.9%,113%
COc1cc(/C(Cl)=C/C=C/C(=O)c2c(C)[n+]([O-])c3ccc(Cl)cc3[n+]2[O-])cc(OC)c1OC,63.7%,54.3%,96.3%,7.24% (active),56.6%,68.8%,-33.4% (active),35.1%,-14.8% (active)
C[C@H]1O[C@@H](O[C@H]2[C@@H](O)C[C@H](O[C@H]3[C@@H](O)C[C@H](O[C@H]4CC[C@]5(C)C6C[C@@H](O)[C@]7(C)[C@@H](C8=CC(=O)OC8)CC[C@]7(O)C6CC[C@@H]5C4)O[C@@H]3C)O[C@@H]2C)C[C@H](O)[C@@H]1O (stereo not given in full),-54.9% (active),-100% (active),-75.3% (active),-100% (active),-95.1% (active),-26% (active),-83.9% (active),-91.7% (active),-85.9% (active)
Cc1cc2ccccn2c1C(=O)c1ccc(C(=O)c2ccccc2)cc1,84%,86.9%,90.1%,98.4%,97.3%,82.3%,79.7%,84.9%,102%
O=C(c1ccc(Cl)cc1)c1ccc(Cl)cc1,104%,100%,115%,98.8%,107%,101%,85.2%,114%,117%
COc1cc(/C=C2\SC(N3CCCCC3)=NC2=O)ccc1OCCCCCCOc1ccc(/C=C2\SC(N3CCCCC3)=NC2=O)cc1OC,5.35% (active),-20.1% (active),48.3%,6.62% (active),-45.4% (active),32.2%,-11.5% (active),50.5%,0.374% (active)
Cc1cn(C(C=O)OC(C=O)CO)c(=O)[nH]c1=O (stereo not given),107%,105%,106%,102%,105%,104%,98%,107%,109%
O=C(COc1ccc(/C=C2\Oc3ccc4ccccc4c3C2=O)cc1)c1ccc([N+](=O)[O-])cc1,96.5%,105%,99.9%,118%,104%,96.7%,49%,103%,134%
O=C(N/N=C/c1cccc(O)c1)c1ccc(C(F)(F)F)nc1Nc1cccc(C(F)(F)F)c1,13.4%,12.6%,-6.79% (active),-32.9% (active),11.5%,-28.4% (active),-7.57% (active),-13.8% (active),-0.875% (active)
Cc1ccc(-c2csc(N)n2)cc1,102%,97.4%,107%,110%,102%,70.7%,98.8%,98.3%,115%
O=c1[nH]cc(Nc2cc(Cl)c3nonc3c2[N+](=O)[O-])c(=O)[nH]1,91.2%,92.3%,110%,102%,107%,95.5%,98%,105%,109%
COc1cc(/C=N/NC(=O)c2ccc(C(F)(F)F)nc2Nc2ccc(Cl)cc2C)ccc1O,47.9%,39.6%,25.5%,9.04% (active),24.5%,40%,44.6%,4.66% (active),51.8%
NS(=O)(=O)N(c1cc(C(F)(F)F)cc(C(F)(F)F)c1)C1CCN(Cc2ccc(C(F)(F)F)cc2)CC1,9.79% (active),78.1%,45.1%,30.2%,5.71% (active),7.48% (active),-23.3% (active),42.3%,-59.8% (active)
O=C(c1ccc(N2CCOCC2)cc1[N+](=O)[O-])N1CCOCC1,97.2%,97.9%,111%,94.8%,116%,94.3%,94%,102%,87.1%
C[C@H]1C(=O)N2c3ccccc3[C@@]3(O)C[C@@H](n4cnc5ccccc5c4=O)C(=O)N1[C@@H]23,106%,98.1%,109%,97.4%,107%,102%,92.5%,102%,110%
Cc1ccc(OCC(=O)Nc2ccc(Oc3ccccc3)cc2)c([N+](=O)[O-])n1,47%,68.8%,95%,79.6%,76.3%,73.7%,33.2%,66.3%,94.5%
